This passage reports growth results from PubChem BioAssay (NCI).

Structures are written as SMILES. This is part of a sample that, as a whole, favours compounds with a hit. Of some 83,000 tested, about 20% had one in any assay.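 The test compound was applied at a single concentration to cells in 96-well plates for 48 hours, and percent growth was recorded.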 Active and inactive are the calls of the source. Rule for the calls: active = growth percent below 10; inactive = the rest.

Among the test systems are NCI-H23 lung; NCI-H322M lung; HOP-62 NSCLC; NCI-H460 lung; HOP-92 NSCLC; NCI-H522 lung; A549/ATCC NSCLC; 786-0 renal; COLO 205 colon; DU-145 prostate.
Common to all, as to assay: NCI-60 one-dose screen, 48 h (100 = growth as untreated, 0 = no growth, -100 = all killed)
Conditions in all cases: 10 µM unless noted

For `CCOc1ccc(-c2nonc2NC(=O)c2cccc(C)c2)cc1OCC`, the growth in the assay with NCI-H23 lung is 78.9% (inactive); in the assay on NCI-H322M lung it was 93.1% (inactive); in the assay on HOP-62 NSCLC it was 96.9% (inactive); in the assay with NCI-H460 lung, 55.9% (inactive); in the assay on HOP-92 NSCLC it was -8.71% (active); with NCI-H522 lung, 84% (inactive). Also, the growth is 65.4% (inactive) in the assay on A549/ATCC NSCLC, 73.9% (inactive) in the assay with 786-0 renal, 36.8% (inactive) in the assay with COLO 205 colon and 80.5% (inactive) in the assay on DU-145 prostate.

`O=C(NC1CCN(Cc2ccccc2)CC1)c1cc(C(=O)NC2CCN(Cc3ccccc3)CC2)cc(C(=O)NC2CCN(Cc3ccccc3)CC2)c1`: the growth in the assay with NCI-H23 lung was 77.2% (inactive); in the assay with NCI-H322M lung, 90.3% (inactive); with HOP-62 NSCLC, 58.7% (inactive); with NCI-H460 lung it was 91.8% (inactive); in the assay with HOP-92 NSCLC it was 54.3% (inactive); in the assay with NCI-H522 lung it was -67.7% (active). For the same molecule, the growth in the assay on A549/ATCC NSCLC is 39.8% (inactive); with 786-0 renal, 100% (inactive); in the assay on COLO 205 colon it was 108% (inactive); with DU-145 prostate, 93.4% (inactive).

As to `COc1cc(/C=C/C(=O)N2c3ccccc3CC2C)c(OC)c2c1OCO2` (stereo not given), the growth is 90.8% (inactive) in the assay on NCI-H23 lung; 101% (inactive) in the assay on NCI-H322M lung; 119% (inactive) in the assay on HOP-62 NSCLC; 98.2% (inactive) in the assay on NCI-H460 lung; 97.4% (inactive) with HOP-92 NSCLC; 81.5% (inactive) with NCI-H522 lung. The growth in the assay on A549/ATCC NSCLC is 89.1% (inactive); in the assay with 786-0 renal, 94.9% (inactive); in the assay on COLO 205 colon, 125% (inactive); in the assay on DU-145 prostate, 94.5% (inactive).

In the case of `COc1ccc(-c2nsc3c2NC(=O)CC3c2ccsc2)cc1` (stereo not given), the growth was 39.6% (inactive) in the assay with NCI-H23 lung; 42.4% (inactive) with NCI-H322M lung; 33.5% (inactive) in the assay with HOP-62 NSCLC; 6.14% (active) with NCI-H460 lung; 71.9% (inactive) with HOP-92 NSCLC; 11.6% (inactive) with NCI-H522 lung. The growth in the assay on A549/ATCC NSCLC is 27.4% (inactive); in the assay with 786-0 renal it was 29.8% (inactive); in the assay with COLO 205 colon, -77.3% (active); with DU-145 prostate, -8.61% (active).

For the molecule `O=C(CN1C(=O)/C(=C\c2ccc(Cl)cc2)SC1=S)Nc1ncc(Cc2ccc(Cl)cc2)s1`, the growth with NCI-H23 lung is 100% (inactive); in the assay on NCI-H322M lung, 107% (inactive); in the assay with HOP-62 NSCLC, 105% (inactive); with NCI-H460 lung, 100% (inactive); with HOP-92 NSCLC it was 101% (inactive); in the assay with NCI-H522 lung it was 89.5% (inactive). The growth was 108% (inactive) with A549/ATCC NSCLC, 106% (inactive) with 786-0 renal, 110% (inactive) in the assay with COLO 205 colon and 106% (inactive) in the assay on DU-145 prostate.

For the molecule `Cc1cccc(NC(=O)c2sc3nc4c(cc3c2N)CCCC4)c1C`, the growth with NCI-H23 lung was 30.2% (inactive); in the assay with NCI-H322M lung, 42.4% (inactive); with HOP-62 NSCLC, 26.4% (inactive); in the assay on NCI-H460 lung it was 6.76% (active); with HOP-92 NSCLC, 49.6% (inactive); in the assay on NCI-H522 lung, -6.44% (active). The growth in the assay with A549/ATCC NSCLC is 26.3% (inactive); in the assay with 786-0 renal, 34% (inactive); in the assay on COLO 205 colon it was -38% (active); with DU-145 prostate, 19.6% (inactive).

Consider `CN1C(=O)N(C)C2(c3ccccc3)n3c(s/c(=C\c4ccccc4)c3=O)=NNC12c1ccccc1` (stereo not given), for which the growth in the assay with NCI-H23 lung was 97.2% (inactive); in the assay with NCI-H322M lung, 95.3% (inactive); in the assay with HOP-62 NSCLC it was 101% (inactive); in the assay with NCI-H460 lung, 91.6% (inactive); in the assay with HOP-92 NSCLC, 89.5% (inactive); in the assay on NCI-H522 lung it was 84.3% (inactive). In addition, the growth in the assay on A549/ATCC NSCLC was 89.1% (inactive); with 786-0 renal it was 98.3% (inactive); with COLO 205 colon, 112% (inactive); in the assay with DU-145 prostate, 93% (inactive).

`Cn1nc(C(C)(C)C)cc1NC(=O)Cc1ccc(/C=C2\C(=O)Nc3ccccc32)cc1`: the growth with NCI-H23 lung is 41.1% (inactive); with NCI-H322M lung, 84.8% (inactive); with HOP-62 NSCLC, 74.3% (inactive); with NCI-H460 lung it was 67.8% (inactive); with HOP-92 NSCLC it was 59.5% (inactive); with NCI-H522 lung it was 45% (inactive). For the same molecule, the growth with A549/ATCC NSCLC was 57.6% (inactive); with 786-0 renal, 72.1% (inactive); with COLO 205 colon, 80.2% (inactive); with DU-145 prostate it was 56.6% (inactive).

As for `COc1cc([C@@H]2NC(=O)NC(C)=C2C(=O)Nc2nc(-c3ccc(Cl)cc3)cs2)ccc1O`, the growth in the assay with NCI-H23 lung is 96.3% (inactive); in the assay with NCI-H322M lung, 95.4% (inactive); with HOP-62 NSCLC, 86.1% (inactive); in the assay on NCI-H460 lung, 102% (inactive); in the assay with HOP-92 NSCLC, 103% (inactive); with NCI-H522 lung, 84% (inactive). The growth with A549/ATCC NSCLC was 97.1% (inactive); with 786-0 renal, 98.4% (inactive); in the assay on COLO 205 colon, 116% (inactive); in the assay with DU-145 prostate, 102% (inactive).

As for `COc1ccc(Cn2c(Br)c3c(c2-c2cc(OC)c(OC)c(OC)c2)CCc2sc(NC(C)=O)nc2-3)cc1`, the growth in the assay with NCI-H23 lung is 66.1% (inactive); in the assay on NCI-H322M lung, 63% (inactive); in the assay with HOP-62 NSCLC, 60.3% (inactive); in the assay with NCI-H460 lung, 31.2% (inactive); in the assay on HOP-92 NSCLC, 65.5% (inactive); in the assay on NCI-H522 lung, 13.4% (inactive). In addition, the growth in the assay with A549/ATCC NSCLC is 52.8% (inactive); in the assay with 786-0 renal it was 54.1% (inactive); in the assay with COLO 205 colon it was 20.8% (inactive); in the assay on DU-145 prostate, 66.7% (inactive).
